# Reference: PubChem BioAssay (NCI)
# About 83,000 compounds went through this panel and 20% of them were active in at least one assay; those are over-represented in the sample as a whole.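 For each line, cells grew in 96-well plates with the test compound present at a single concentration for 48 hours.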 Unmarked numbers belong to inactive results. The source made the active and inactive calls. The calls were made as follows: active = growth percent below 10; inactive = the rest.
# Legend:
# Assay in all cases: NCI-60 one-dose screen, 48 h (100 = growth as untreated, 0 = no growth, -100 = all killed)
# Conditions in all cases: 10 µM unless noted
# [1] = tested on: SK-MEL-2 melanoma
# [2] = tested on: EKVX NSCLC
# [3] = tested on: SN12C renal
# [4] = tested on: UO-31 renal
# [5] = tested on: TK-10 renal
# [6] = tested on: ACHN renal
# [7] = tested on: CAKI-1 renal
# [8] = tested on: A498 renal
# [9] = tested on: CCRF-CEM leukemia
# [10] = tested on: MOLT-4 leukemia
# [11] = tested on: SR leukemia
# [12] = tested on: RPMI-8226 leukemia
# [13] = tested on: OVCAR-8 ovarian
# [14] = tested on: OVCAR-5 ovarian
# [15] = tested on: OVCAR-4 ovarian
# [16] = tested on: SK-OV-3 ovarian
# [17] = tested on: IGROV1 ovarian
# [18] = tested on: OVCAR-3 ovarian
# [19] = tested on: HS 578T breast
# [20] = tested on: NCI/ADR-RES ovarian
Structure (SMILES),growth [1],growth [2],growth [3],growth [4],growth [5],growth [6],growth [7],growth [8],growth [9],growth [10],growth [11],growth [12],growth [13],growth [14],growth [15],growth [16],growth [17],growth [18],growth [19],growth [20]
Cc1ccc(Nc2oc(-c3ccccc3)nc2[P+](c2ccccc2)(c2ccccc2)c2ccccc2)cc1,-69.1% (active),-31.3% (active),7.56% (active),-72.8% (active),-32.2% (active),2.5% (active),-29.8% (active),-52.2% (active),6.27% (active),-2.23% (active),8.76% (active),-38.3% (active),-27.3% (active),11.3%,6.45% (active),-33.7% (active),-11.9% (active),-30.7% (active),-38.9% (active),-52.3% (active)
CS(=O)(=O)c1cccc(Nc2ncc3cc(-c4ccccc4Cl)ccc3n2)c1,-25.6% (active),23.9%,11%,-3.98% (active),19.5%,2.93% (active),9.3% (active),5.57% (active),9.21% (active),5.83% (active),0.145% (active),1.72% (active),11.3%,32.2%,39%,-2.26% (active),4.09% (active),22.1%,3.45% (active),-1.15% (active)
COC(=O)c1sc(-c2ccc(C)cc2)cc1O,99%,101%,101%,94.1%,99.2%,112%,94.3%,98.5%,103%,87.7%,81.9%,103%,117%,112%,91.5%,114%,100%,99.6%,101%,99.8%
COc1ccc(Nc2nc(Nc3cc(C)[nH]n3)c3cc(OC)c(OC)cc3n2)cc1,-68.6% [20 µM] (active),-79.5% [20 µM] (active),-90.4% [20 µM] (active),-100% [20 µM] (active),-86.6% [20 µM] (active),-100% [20 µM] (active),-100% [20 µM] (active),-98.7% [20 µM] (active),-38.9% [20 µM] (active),-57.1% [20 µM] (active),0.87% [20 µM] (active),-50.4% [20 µM] (active),-31.2% [20 µM] (active),-98% [20 µM] (active),-83.9% [20 µM] (active),-96.2% [20 µM] (active),-88.8% [20 µM] (active),-63.1% [20 µM] (active),-63.1% [20 µM] (active),-63.7% [20 µM] (active)
Cn1cc(-c2ccc3c(Nc4cccc(NC(=O)Nc5cccc(F)c5)c4)ncnc3c2)cn1,43.2%,53%,30.1%,23.7%,39.4%,15.2%,39.8%,41.9%,4.27% (active),14.3%,0.802% (active),-25.4% (active),34.6%,67.6%,67.6%,3.1% (active),23.8%,44.7%,29.8%,78%
O=C1c2c(c3c4cccnc4[nH]c3c3ccc4ccccc4c23)C(=O)N1O,91%,97.7%,26.5%,57.6%,133%,45%,47%,84.7%,15.3%,6.42% (active),17.8%,16%,46%,110%,53.8%,75.5%,38%,14.4%,70.9%,94.3%
CCCN1C(=O)N(CCC)C2C1NC(=S)N2/N=C/C=C/c1ccccc1OC (stereo not given),49.6%,51.5%,38.3%,39.5%,57.3%,41.4%,26.6%,-5.66% (active),10.1%,27.6%,22%,19%,12.2%,26.7%,55.2%,34.9%,30.6%,-20.9% (active),9.95% (active),9.94% (active)
CCOC(=O)CSc1nc2sc3c(c2c(=O)n1-c1ccccc1)CCCCC3,103%,103%,95.1%,84.1%,102%,102%,102%,105%,97%,102%,103%,105%,103%,103%,116%,100%,106%,93.5%,103%,108%
O=C(O)c1cc2ccccc2s1,127%,106%,106%,94.5%,123%,103%,94.7%,108%,100%,100%,104%,105%,102%,103%,113%,103%,106%,120%,99.3%,108%
COc1ccccc1NC(=O)n1c(=O)cc(C)c2ccc(O)cc21,101%,100%,101%,88.6%,111%,110%,99.6%,113%,107%,103%,118%,109%,106%,112%,110%,100%,113%,113%,110%,107%
COc1ccc(-c2csc(NC(=O)CSc3nc(C)cc(=O)[nH]3)n2)cc1,103%,96.1%,98.2%,99%,107%,105%,109%,103%,106%,110%,118%,96%,102%,112%,104%,102%,101%,103%,96.8%,96.9%
O=C(Oc1ccccc1)c1cc(O)c(O)c(O)c1,125%,52.2%,66.1%,53.8%,81%,62.6%,33.6%,87.3%,26.6%,62.5%,32.9%,65.7%,71.4%,107%,63.7%,77.3%,76%,18.1%,39.9%,61.1%
COc1cc2c(cc1OC)CC[N+](CCC[N+](C)(C)C)=C2,88.9%,100%,98%,91.1%,80.5%,104%,96.3%,104%,97.9%,91.6%,89.8%,103%,110%,91.5%,99%,92.9%,99.6%,108%,111%,102%
CCOC(=O)c1c(N)sc2cc(O)ccc12,110%,106%,101%,83%,101%,98.2%,97.7%,104%,111%,84.5%,93%,110%,100%,100%,108%,111%,97.1%,97.9%,99.9%,100%
CC(=O)/C(Br)=C/c1ccc(Br)o1,99.2%,105%,73.5%,52.7%,71.5%,60.1%,26.1%,105%,-31% (active),-15.4% (active),-18.2% (active),67.1%,79%,95.6%,86.1%,104%,86.9%,23.5%,26.7%,93.9%
CCOC(=O)c1cnc2sc(-c3ccc(OC)cc3)nc2c1Cl,102%,90.4%,102%,78.8%,145%,105%,95%,86.8%,96.4%,97.3%,96.8%,93.1%,112%,118%,86.9%,121%,102%,108%,89.3%,90%

Structure (SMILES),growth [1],growth [2],growth [3],growth [4],growth [5],growth [6],growth [7],growth [8],growth [9],growth [10],growth [11],growth [12],growth [13],growth [14],growth [15],growth [16],growth [17],growth [18],growth [19],growth [20]
O=C1C(Nc2ccc(Br)cc2)=C(I)C(=O)c2ncccc21,79.2%,77.6%,1.34% (active),-38.4% (active),70.7%,-20.1% (active),18.6%,96%,8.63% (active),-2.02% (active),4.58% (active),6.59% (active),2.71% (active),73.5%,-95.6% (active),83.9%,-56.7% (active),-85.3% (active),40.7%,1.39% (active)
CCCCC#Cc1c(I)n(C2OC(CO[Si](C)(C)C(C)(C)C)C3OC(C)(C)OC32)c(=O)[nH]c1=O (stereo not given),55.6%,92.2%,85.1%,56.1%,68.9%,72.5%,74.4%,99.1%,8.63% (active),4.72% (active),-5.46% (active),-46.9% (active),85.7%,82.5%,70.3%,98.8%,83.8%,42.7%,100%,84.5%
COC(=O)[C@H]1Cc2c([nH]c3ccccc23)[C@H](c2ccc3c(c2)OCO3)N1,113%,95.5%,100%,80.2%,96%,98.4%,82.3%,97.5%,96.4%,100%,103%,97.5%,103%,100%,94%,102%,90.6%,99.7%,102%,99.8%
COc1cccc(/C=C/C(=O)/C=C(/C=C/c2cccc(OC)c2OC)OB(F)F)c1OC,110%,87.7%,43%,37.8%,68%,19.6%,35.8%,122%,7.53% (active),9.58% (active),15.2%,23.6%,16.7%,64%,50.7%,97%,33.7%,10.8%,38.3%,19.6%
COc1ccc(CNc2c3ccccc3nc3ccccc23)cc1OC,38.6%,15.2%,22.5%,12.1%,32.3%,4.11% (active),10.5%,-12.1% (active),30.5%,10.6%,8.57% (active),0.62% (active),23.9%,27.5%,21.4%,41.2%,10.9%,43.7%,37.2%,19.3%
O=C(Nc1ncc(Cc2ccccc2Cl)s1)c1ccc2c(c1)OCCO2,39.8%,33.8%,30.2%,51.9%,46.2%,37.3%,20%,-0.0402% (active),6.45% (active),7.02% (active),5.14% (active),19.3%,24.2%,33.2%,43.5%,32.5%,28.4%,-14.4% (active),19.8%,14.5%
COc1cccc(CNc2nnc(C)c(C)n2)c1O,106%,104%,96.7%,91.6%,108%,110%,100%,95.3%,101%,109%,102%,100%,99.2%,108%,103%,87%,107%,110%,108%,104%
CCN1CCN(CCOc2ccc(CNc3ccc4nc(CCC5CCCCC5)[nH]c4c3)cc2)CC1,-3.49% (active),71.3%,67.8%,-24.9% (active),81.2%,40.9%,0.23% (active),43.9%,8.27% (active),20%,31.5%,-5.5% (active),38.2%,58.7%,48.2%,87.1%,40.9%,27.8%,65%,73.5%
c1ccc(-c2cn3nc(-c4c[nH]c5ccccc45)sc3n2)cc1,94.4%,70.3%,83%,46.4%,105%,83.3%,66.1%,89.9%,86.4%,83.9%,21.7%,91.8%,93.3%,74.2%,70.4%,80.4%,56.5%,86.1%,84.5%,84.3%
CN1CCN(CC(=O)N(C)c2ccc(N=C(c3ccccc3)c3c(O)[nH]c4ccc([N+](=O)[O-])cc34)cc2)CC1,52.7%,94.2%,56.8%,28.8%,103%,54%,47.1%,66.7%,15.1%,15.7%,19.4%,82.7%,79.6%,122%,57.7%,14.4%,49.3%,73.6%,18.2%,90.8%
COc1cccc(/C=C2\CCc3ccccc3C2=O)c1,82.9%,87.9%,84.6%,72.5%,94.4%,95.7%,77.3%,95.2%,37.7%,71.6%,21%,6.5% (active),92.5%,85.9%,88.5%,86.5%,80.7%,89.5%,87.4%,71.4%
CCOC(=O)c1c(NC(=S)Nc2ccc([N+](=O)[O-])cc2)sc2c1CCCCC2,66.6%,79.2%,55.7%,76.2%,85.9%,84.6%,79.1%,49.8%,64%,72.9%,61.7%,46.7%,77.3%,93.7%,71.6%,66%,89.7%,65.1%,81.8%,54%
N#C/C(=N\Nc1ccccc1)C(=O)Nc1cc(-c2ccccc2)nn1-c1ccccc1,22.6%,28.3%,3.41% (active),29.7%,38.6%,39%,37.9%,1.62% (active),26.6%,33.3%,62.3%,18.5%,40.6%,72.2%,22.1%,31.3%,30.6%,12.4%,41.9%,41.5%
COc1ccc(/C=N\NC(=O)c2ccc3nc(-c4ccc(Cl)cc4)[nH]c3c2)cc1,64.1%,29.4%,6.24% (active),81.9%,39.1%,21.9%,60.5%,66.6%,65.3%,68.2%,0.647% (active),59.2%,31.3%,77.3%,-30.6% (active),72.3%,14.6%,20.1%,32.3%,73.6%
CC(C)(C)CC(C)(C)Nc1c(-c2c(O)c3ccccc3oc2=O)nc2sccn12,96.8%,105%,93.5%,83.6%,90.5%,99.8%,92.8%,118%,92.2%,101%,111%,97.7%,91%,97.5%,111%,87.2%,93.2%,109%,96.3%,98.3%
